Compounds with a hit are over-represented: about 2.4% of the library has one in this group of screens.
NSD2 inh: inhibitors of human histone methyltransferase NSD2 | NSD2 peptide methylation, AlphaScreen, 120 min | inhibition, % at 12.5 µM | 310,000 tested, 0.54% active
Wnt act: activators of Wnt/beta-catenin signaling; Wnt/beta-catenin reporter cell assay, activator, plate reader; activation, % at 9.35 µM; 300,000 tested, 1.2% active; AID 743398; in the data active = activation above about 30%, passing the limit was not always enough; inconclusive = no clear call, values can overlap the other calls;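 note: 0% = neutral control wells and 100% = positive control wells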
GSIS activator: GLuc luminescence reporter in INS-1E cells, primary screen for activators of glucose-dependent secretion of insulin. INS-1E GLuc reporter insulin secretion, 2-3 h. activation, % at 16.6 µM. 370,000 tested, 0.61% active;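 active = lowest replicate activation of at least 40%, so every replicate reaches that level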;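 note: 0% = median of neutral control wells and 100% = median of IBMX positive control wells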
Dyrk1A ADPGlo: blocks rat Dyrk1A kinase activity | Q63470 | ADP-Glo luminescence, NFATc1 peptide | inhibition, % at 12.5 µM | 310,000 tested, 0.43% active | AID 504441;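 note: plate controls were vehicle with enzyme for no effect and no enzyme for full effect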
MITF TRPM1 HTS: activators of MITF-driven TRPM1 promoter activity in SK-MEL-5 cells; SK-MEL-5 TRPM1-promoter luciferase, 24 h; % of positive control, neutral wells = 0; activation, % at 12.5 µM; 300,000 tested, 0.75% active; AID 588334;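 active = mean activation of at least 80% with every replicate also reaching 80%; inconclusive = mean reaches 80% but some replicate falls short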;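 note: 0% = neutral control wells and 100% = parthenolide positive control wells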
miR122 inh: miR-122 inhibition in Huh7 cells; Huh7 miR-122 Renilla luciferase sensor, 48 h; neutral wells = 0, positive control = 100; activation (reporter increase), % at 12.5 µM; 340,000 tested, 0.3% active; AID 602342;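 active = mean replicate activation score at least 90 and every replicate individually at or above 90; inconclusive = only one of the two criteria met; inactive = neither criterion met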;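 note: higher luciferase means less miR-122 activity so hits act as miR-122 inhibitors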
The depositor's hits bear a star; u = inconclusive; x = no result given; [ ] = dose if it differs, or a comment. Cut-off read from the data, not from the text of the source, unless noted: active = inhibition above about 50%; inactive = the rest.

SMILES	NSD2 inh	Wnt act	GSIS activator	Dyrk1A ADPGlo	MITF TRPM1 HTS	miR122 inh
O=[N+]([O-])c1ccc(O)c(C=NN2CCCCC2)c1	4.9	-4.5	7.7	x	x	x
Cc1cc(C(=O)COC(=O)c2cccc(S(=O)(=O)N(C)C)c2)c(C)n1CC1CCCO1 (centres undefined)	1.4	36.9*	-15.6	3.5	u	-0.8
CCCC(=O)Nc1ccc2c(c1)C(=O)N(C)[C@@H]1CC[C@H](CC(=O)NCCc3ccncc3)O[C@H]1CO2	x	x	-0.5	x	x	-1.0[16.7 µM]
CCn1c(SCc2cc(=O)[nH]c3ccccc23)nc2c1c(=O)n(C)c(=O)n2C	0.3	x	49.4*	1.9	9.8	x
CC(C)OP(=O)(Nc1cccc2ccccc12)OC(C)C	0.9	66.9*	1.2	-1.7	-4.1	-5.1
COc1ccc(C(=O)Nc2nnc(-c3ccco3)s2)cc1	0.4	x	51.8*	x	-33.0	1.3
CCn1ccc(C(=O)Nc2ccc(N(C)C(C)=O)cc2)n1	-1.3	x	10.8	14.5	29.0	-0.4
Cc1ccc(S(=O)(=O)c2c(N)n(Cc3ccco3)c3nc4ccccc4nc23)cc1	-5.9	-3.2	x	8.8	x	121.4*
CCn1c(SCC(=O)c2ccc(Cl)cc2)nnc1C(C)C	2.1	35.9*	x	3.6	63.6	0.3
c1c2c(cc3sc(N4CCOCC4)nc13)OCO2	11.0	x	x	13.0	x	-6.2
Cc1ccc(CSCc2ccc(C(=O)NCCCN3CCOCC3)o2)cc1	-1.0	-4.9	-3.1	-2.9	16.2	8.5
CC(C)(C)NC(=O)/C=C/c1ccc(C(F)(F)F)cc1	-0.5	76.9*	-0.5	3.1	10.5	x
CCC(=O)Nc1nc2cc(OC)ccc2s1	-0.1	59.2*	x	2.2	x	3.6
C[C@@H]1CN([C@H](C)CO)C(=O)c2cc(-c3ccccc3F)cnc2O[C@H]1CN(C)Cc1cccc(F)c1	x	x	x	x	x	23.6[16.7 µM]
Cc1cc(/C=C(\C#N)C(=O)NCc2ccco2)c(C)n1C1CCCC1	2.1	39.4*	x	-4.3	57.9	23.1
COC(=O)C1=C(C)N(Cc2cccc(C(F)(F)F)c2)C(=NCc2ccc3c(c2)OCO3)NC1c1ccc(Cl)cc1 (centres undefined)	x	-12.2	145.9*	x	x	x
COCCN(C(=O)COC(=O)c1cc2c(s1)CCC2)c1c(N)n(Cc2ccccc2)c(=O)[nH]c1=O	72.1*	-5.7	-17.5	x	-15.3	-6.2
C[C@@H]1CN([C@H](C)CO)C(=O)c2cc(NC(=O)C3CCCCC3)ccc2O[C@@H](C)CCCCO[C@@H]1CN(C)S(=O)(=O)c1cccs1	x	x	5.6	x	x	21.5[16.7 µM]
COc1ccc(S(=O)(=O)N(C)C[C@@H]2Oc3ccc(NC(=O)Nc4ccc(C(F)(F)F)cc4)cc3CC(=O)N([C@H](C)CO)C[C@@H]2C)cc1	x	x	-4.8	x	x	-13.7[16.7 µM]
O=[N+]([O-])c1nn(-c2ccc3c(c2)OCCO3)n(O)c1=NCCCO	x	41.0*	x	-3.5	x	-11.0
O=C(c1cnccn1)N1CC[C@@H]2[C@H]1c1cc(-c3cccc(F)c3)ccc1N[C@@H]2CO	x	x	-3.8	x	x	-1.9[16.7 µM]
COc1cc(C)c(S(=O)(=O)N2CCN=C2c2ccccc2)cc1C	-0.7	x	32.6	10.7	8.6	x
O=C(Cc1ccccc1)Nc1ccccc1C(=O)Nc1ccccc1	-1.2	-0.8	0.5	8.0	2.6	x
COCC#Cc1ccc2c(c1)O[C@@H](CN(C)C(=O)Nc1ccc(OC)cc1)[C@@H](C)CN([C@@H](C)CO)S2(=O)=O	x	x	-1.9	x	x	-3.2[16.7 µM]
O=C(c1cc(-c2ccc(Cl)c(Cl)c2)on1)N1CCOCC1	5.2	2.9	6.0	1.4	89.8*	-6.8
SMILES	NSD2 inh	Wnt act	GSIS activator	Dyrk1A ADPGlo	MITF TRPM1 HTS	miR122 inh
O=C(C1CCC1)N1CC(=O)N2[C@@H](CO)[C@@H](c3ccc(C#CCc4ccccc4)cc3)[C@@H]2C1	x	x	57.6	x	x	x
Clc1ccc(-c2nc(-c3ccncc3)no2)c(Cl)c1	-3.6	60.0*	-4.8	11.3	x	-4.4
CCC(C)Sc1nc2c(c(=O)[nH]c(=O)n2C)n1Cc1ccc(Cl)cc1 (centres undefined)	x	x	x	1.0	18.6	-7.9
C=C(C)CN1CCN(c2ccc(N3C(=O)CCCC3=O)cc2[N+](=O)[O-])CC1	14.4	1.4	49.6*	0.8	9.5	1.0
CNc1cc(Cl)nc(SC)n1	0.4	-1.0	8.9	0.8	-1.0	3.8
COc1ccccc1CNC(=O)C[C@H]1CC[C@@H]2[C@H](COC[C@H](O)CN2C(=O)Nc2ccccc2)O1	x	x	-7.7	x	x	3.3[16.7 µM]
CN1C(=O)c2cc(NC(=O)NCc3ccccc3)ccc2OC[C@H]2O[C@H](CC(=O)NCC3CCCCC3)CC[C@H]21	x	x	-11.2	x	x	44.4[16.7 µM]
Cc1cnc(NC(=O)COc2ccc3c(c2)CCC3)s1	-3.3	43.1*	-8.9	-3.7	40.0	x
NNc1nc(Nc2ccccc2)nc(Nc2ccccc2)n1	-1.7	1.9	19.1	-23.1	-4.8	0.5
Cc1cc(C(F)F)n2ncc(C(=O)NCc3ccc(F)cc3)c2n1	x	-1.4	44.1*	-1.4	7.9	2.2
CCC(C)Nc1nc(N)c([N+](=O)[O-])c(NCCO)n1 (centres undefined)	-0.6	2.8	70.7*	13.3	x	x
CCc1ccccc1NC(=O)CCCN1C(=O)c2cccnc2C1=O	0.0	1.0	9.0	4.7	-5.5	-3.5
C=C(C)CNC(=S)Nc1cccc(S(=O)(=O)NC2=NCCC2)c1	-4.8	-2.8	-16.9	x	-2.7	13.4
Cc1ccc(S(=O)(=O)N(C)C[C@H]2Oc3ccc(NC(=O)Cc4cn(C)c5ccccc45)cc3C(=O)N([C@@H](C)CO)C[C@H]2C)cc1	x	x	-4.6	x	x	29.3[16.7 µM]
C=CCn1cnc2c(nnn2-c2ccc(C)c(C)c2)c1=O	1.4	5.0	-7.9	7.1	110.4*	x
O=[N+]([O-])c1nn(-c2ccc(Cl)cc2)n(O)c1=NCc1ccccc1	x	39.6*	14.3	10.4	10.8	-2.0
CCCCNC(=O)N(O)C1N(/N=C/c2ccco2)C(=S)SC1(C)C (centres undefined)	2.3	5.2	-20.7	-6.8	7.7	x
CCCNC(=O)N1C[C@H](O)COC[C@@H]2O[C@@H](CC(=O)OC)CC[C@H]21	x	x	1.3	x	x	3.6[16.7 µM]
CCn1cc(S(=O)(=O)CC(=O)Nc2ccc3c(c2)OCO3)c2ccccc21	x	34.8*	-4.8	1.3	x	75.6
COc1ccc(-c2cn3cccnc3n2)cc1Br	-0.3	20.1	2.9	5.5	81.3*	x
CN(C)CC(=O)N[C@@H]1CC[C@@H](CC(=O)NCc2ccccc2F)O[C@@H]1CO	x	x	0.5	x	x	x
COc1ccc2c3c(n(C)c2c1)[C@@H](CO)N(C(=O)Nc1ccc(F)cc1)CC31CN(Cc2cccc(F)c2)C1	x	x	-15.3	x	x	x
O=C(NCCc1ccccn1)c1ccc(OC2CCN(CCc3ccccc3)CC2)cc1	1.5	u	3.6	1.1	80.5*	x
Cc1nc(-c2cc(-c3ccc(Cl)cc3)no2)cs1	36.2	35.6*	-5.7	2.5	9.8	x
O=C(CCN1CCCCC1)N[C@@H]1C=C[C@H](CC(=O)N2CCC(Cc3ccccc3)CC2)O[C@@H]1CO	x	x	2.4	x	x	-7.8[16.7 µM]
NC1=NC[C@H](Cc2ccc(O)cc2)N1CCCCC1CCCCC1	x	-4.8	x	x	-39.0	x
Cc1ccccc1NC(=O)Nc1ccc2c(c1)C(=O)N(C)[C@@H]1CC[C@@H](CC(=O)NCC3CC3)O[C@H]1CO2	x	x	-1.4	x	x	-4.4[16.7 µM]
CCN(CC)C(=O)Cn1cc(C(=O)C(=O)Nc2ccc3c(c2)OCCO3)c2ccccc21	0.9	-1.0	10.5	-4.4	82.0*	6.6
CCC(=O)C(C#N)(c1ccc(OC)c(OC)c1)C(C)C (centres undefined)	x	-2.9	82.0*	8.3	-3.3	-1.9
Cc1ccc(S(=O)(=O)N(c2cccc(C(F)(F)F)c2)C2C=CS(=O)(=O)C2)cc1 (centres undefined)	-0.5	-2.1	-4.7	0.3	11.6	x
